Measurements taken from the supplement of paper PMC6089552.
Screen size: about 3,200 compounds; about 300 (9.4%) showed activity. For the sample, actives were picked, then their nearest neighbours and some compounds at random.

Test system: A673/TR/shEF
Assay: cell viability (LOESS-normalised, relative to median of negative controls) (log2 ratio); higher = more viable cells (less compound effect), active = hit call of the paper (over 3 MAD below the median)
Conditions: treatment time: 72 h
In short: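 A673/TR/shEF Ewing sarcoma cells were plated at 1,500 per well in 384-well plates and cultured with or without doxycycline, added 24 h before compounds, to induce EWS-FLI1 shRNA knockdown. Library compounds at two or more concentrations, alongside DMSO controls, were applied for three days. Cell viability was measured by CellTiter-Glo luminescence on an Envision reader. Readings were LOESS-corrected per plate, divided by the median of negative controls and log2-transformed, and hits were wells lying at least three median absolute deviations from the median of all screened wells.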

[1] = 0.025 µM, library screen: screen2, EWS-FLI1 expression: high (no doxycycline)
[2] = 0.025 µM, library screen: screen2, EWS-FLI1 expression: low (doxycycline-induced shRNA knockdown)
[3] = 0.103 µM, library screen: screen3, EWS-FLI1 expression: high (no doxycycline)
[4] = 0.103 µM, library screen: screen3, EWS-FLI1 expression: low (doxycycline-induced shRNA knockdown)
[5] = 0.25 µM, library screen: screen1, EWS-FLI1 expression: high (no doxycycline)
[6] = 0.25 µM, library screen: screen1, EWS-FLI1 expression: low (doxycycline-induced shRNA knockdown)
[7] = 0.25 µM, library screen: screen2, EWS-FLI1 expression: high (no doxycycline)
[8] = 0.25 µM, library screen: screen2, EWS-FLI1 expression: low (doxycycline-induced shRNA knockdown)
[9] = 0.308 µM, library screen: screen3, EWS-FLI1 expression: high (no doxycycline)
[10] = 0.308 µM, library screen: screen3, EWS-FLI1 expression: low (doxycycline-induced shRNA knockdown)
[11] = 0.926 µM, library screen: screen3, EWS-FLI1 expression: high (no doxycycline)
[12] = 0.926 µM, library screen: screen3, EWS-FLI1 expression: low (doxycycline-induced shRNA knockdown)
[13] = 2.5 µM, library screen: screen1, EWS-FLI1 expression: high (no doxycycline)
[14] = 2.5 µM, library screen: screen1, EWS-FLI1 expression: low (doxycycline-induced shRNA knockdown)
[15] = 2.5 µM, library screen: screen2, EWS-FLI1 expression: high (no doxycycline)
[16] = 2.5 µM, library screen: screen2, EWS-FLI1 expression: low (doxycycline-induced shRNA knockdown)
[17] = 2.8 µM, library screen: screen3, EWS-FLI1 expression: high (no doxycycline)
[18] = 2.8 µM, library screen: screen3, EWS-FLI1 expression: low (doxycycline-induced shRNA knockdown)
[19] = 8.3 µM, library screen: screen3, EWS-FLI1 expression: high (no doxycycline)
[20] = 8.3 µM, library screen: screen3, EWS-FLI1 expression: low (doxycycline-induced shRNA knockdown)
[21] = 25 µM, library screen: screen2, EWS-FLI1 expression: high (no doxycycline)
[22] = 25 µM, library screen: screen2, EWS-FLI1 expression: low (doxycycline-induced shRNA knockdown)
[23] = 25 µM, library screen: screen3, EWS-FLI1 expression: high (no doxycycline)
[24] = 25 µM, library screen: screen3, EWS-FLI1 expression: low (doxycycline-induced shRNA knockdown)
[25] = 0.025 µM, library screen: screen1, EWS-FLI1 expression: high (no doxycycline)
[26] = 0.025 µM, library screen: screen1, EWS-FLI1 expression: low (doxycycline-induced shRNA knockdown)
[27] = 25 µM, library screen: screen1, EWS-FLI1 expression: high (no doxycycline)
[28] = 25 µM, library screen: screen1, EWS-FLI1 expression: low (doxycycline-induced shRNA knockdown)

Measured: cell viability (log2)

CC[C@@]1(O)C(=O)OCc2c1cc1n(c2=O)Cc2cc3ccccc3nc2-1
inactive: [1] -0.0654 | [2] 0.049 | [4] -0.0714
active: [3] -1.01 | [5] -2.18 | [6] -0.586 | [7] -2.99 | [8] -0.42 | [9] -2.37 | [10] -0.543 | [11] -3.61 | [12] -0.88 | [13] -1.57 | [14] -0.388 | [15] -3.53 | [16] -0.945 | [17] -4.24 | [18] -1.16 | [19] -4.26 | [20] -1.3 | [21] -4.09 | [22] -1.25 | [23] -4.26 | [24] -2.33

C[C@]12CCC(=O)C=C1C=CC1C2CC[C@@]2(C)C1CC[C@@]2(O)CCC(=O)O (stereo partly specified)
inactive: [5] 0.0813 | [6] -0.0168 | [13] 0.15 | [14] -0.00183

N[C@@H](Cc1ccc(N(CCCl)CCCl)cc1)C(=O)O
inactive: [5] 0.0874 | [6] 0.0161 | [7] 0.175 | [8] 0.17 | [13] 0.00755 | [14] 0.0488 | [15] 0.22 | [16] 0.172

O=C(O)CCCc1ccc(N(CCCl)CCCl)cc1
inactive: [1] 0.0942 | [2] 0.0711 | [5] 0.0971 | [6] 0.0808 | [7] 0.12 | [8] 0.0418 | [13] 0.142 | [14] 0.131 | [15] 0.101 | [16] 0.11 | [22] 0.0238
active: [21] -0.0762

Cn1c(CCCC(=O)O)nc2cc(N(CCCl)CCCl)ccc21
inactive: [3] 0.058 | [4] 0.0297 | [9] -0.00941 | [10] 0.026 | [11] -0.00645 | [12] 0.00947 | [17] -0.0453 | [18] -0.00369 | [19] 0.00708 | [20] 0.0974 | [23] -0.0533 | [24] 0.0463

CC(=O)CC1CCCCN1 (stereo unspecified)
inactive: [5] 0.0906 | [6] -0.00634 | [13] 0.0756 | [14] -0.083

CC(=O)O[C@@H]1CC2C(C)(C)[C@H](O)C=C[C@]2(C)C2CC[C@]3(C)C(=CC(=O)O[C@H]3c3ccoc3)[C@@]21C (stereo partly specified)
inactive: [5] 0.113 | [6] 0.0781 | [13] 0.222 | [14] 0.195

CCc1cccc(CC)c1N(COC)C(=O)CCl
inactive: [5] 0.0413 | [6] -0.00378 | [13] 0.0617 | [14] 0.0338

CC1(C)C(C=C(Cl)Cl)C1C(=O)OC(C#N)c1cccc(Oc2ccccc2)c1 (stereo unspecified)
active: [27] -0.287 | [28] -0.665
inactive: [25] 0.0827 | [26] 0.0478 | [5] 0.102 | [6] -0.0402 | [13] 0.0354 | [14] -0.0899

CC(C)C(C(=O)OC(C#N)c1cccc(Oc2ccccc2)c1)c1ccc(Cl)cc1 (stereo unspecified)
inactive: [25] 0.0912 | [26] 0.0926 | [5] 0.0365 | [6] 0.00166 | [13] 0.0694 | [14] 0.0411 | [27] 0.0435 | [28] 0.0476

CC1(C)[C@H](C(=O)O[C@H](C#N)c2cccc(Oc3ccccc3)c2)[C@@H]1C=C(Br)Br
inactive: [25] 0.0513 | [26] -0.0407 | [5] 0.047 | [6] 0.086 | [13] 0.112 | [14] 0.12 | [27] -0.0163 | [28] 0.0977
